We go through 105 compounds from PubChem BioAssay AID364 (The Scripps Research Institute Molecular Screening Center, 2006).

About 50 (2%) of roughly 3,300 compounds were called active.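 Rule for the calls: active = concentration giving half-maximal inhibition at or below 20 micromolar; inactive = half-maximal concentration above 20 micromolar, or not dose tested.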 A selection follows. Entries with a potency or affinity are not part of this list.

A short description of the experiment: Jurkat cell viability reduction – Jurkat E6.1, NIH starter set, primary screen (AID 364).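 Note: 100% = cells treated with 4 µM doxorubicin.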 The settings on record: Jurkat E6.1 viability, ATP luminescence, 48 h; at 4 µM; active compounds read high.
With `Cc1cc(CCC(=O)O)c(C)cc1CCC(=O)O`, the inhibition is -4.4% (inactive).
To `NS(=O)(=O)c1ccc(-c2ccc(C=NC3CCS(=O)(=O)C3)o2)cc1` (stereo not given) belongs 10.2% (inactive).
As for `O=C(C1CCCCC1)N1CCCn2c1nc1ccccc12`, the inhibition was 1.8% (inactive).
To `O=C1C2CC=C(Cl)CC2C(=O)N1CNc1ccccn1` (stereo not given) belongs -4.2% (inactive); to `CCCOc1ccc(N2C(=O)CC(N(CCC)C(=O)CCC(=O)O)C2=O)cc1` (stereo not given), -0.8% (inactive); to `COc1cccc(/C(O)=C2/C(=O)C(=O)N(CCN(C)C)C2c2ccc(Br)cc2)c1` (stereo not given), -1.9% (inactive).
To `CCOc1ccc(Br)cc1CC(=O)O` belongs 13.6% (inactive).
Turning to `O=C(C(c1ccccc1)N1CCOCC1)N1CCOCC1` (stereo not given), the inhibition was -13.4% (inactive).
Next, `Cc1cc2c(c(=O)n1Cc1ccccn1)C(c1ccc3c(c1)OCO3)C(C#N)=C(N)O2` (stereo not given): -0.2% (inactive); `CCCCCOc1ccc(Cl)cc1CN1CCOCC1`: -0.4% (inactive).
To `COc1cccc(C2/C(=C(\O)c3ccc(OC)c(OC)c3)C(=O)C(=O)N2c2cc(C)on2)c1` (stereo not given) belongs -14.4% (inactive); to `Cc1cc(C)nc(N(C#N)S(=O)(=O)c2ccccc2Cl)n1`, 1% (inactive).
Next, `COc1ccc(OC)c(NC(=O)CSC2=C(C#N)C(c3ccco3)C3=C(CCCC3=O)N2)c1` (stereo not given): 4.8% (inactive); `COc1ccc(NC(=O)CSC2=C(C#N)C(c3ccco3)C3=C(CCCC3=O)N2)c(OC)c1` (stereo not given): 1.6% (inactive); `Cc1c(N2C(=O)SC(CC(=O)O)C2=O)c(=O)n(-c2ccccc2)n1C` (stereo not given): -2.7% (inactive).
As for `CC(=O)C1(C)OC(N)=C(C#N)C(c2ccccc2)C1(C#N)C#N` (stereo not given), the inhibition is 5.6% (inactive).
Next, `COc1ccc(N2C(=O)C3C(C2=O)C2C=CC3C23CC3)c(OC)c1` (stereo not given): 0.8% (inactive); `COc1ccccc1NC(=O)Nc1nnc(C(C)C)s1`: 9.4% (inactive).
To `COc1ccc(OC)c(C2=Nn3c(nnc3C3CCCCC3)SC2)c1` belongs 5.2% (inactive).
In the case of `c1ccc(-c2nnc3n2N=C(c2ccc4c(c2)OCO4)CS3)nc1`, the inhibition was -6.9% (inactive).
To `CC(=O)[C@H]1[C@@H]2C(=O)N(c3cccc(Cl)c3)C(=O)[C@@H]2[C@H]2c3ccccc3C=CN21` belongs -1.9% (inactive); to `CCOC(=O)CNS(=O)(=O)c1cc(-c2nn(C)c(=O)c3ccccc23)ccc1C`, 1.1% (inactive).
In the case of `C=C(C)CC1N(c2cccc(OC)c2)C(=O)[C@@H]2C(C(=O)O)[C@H]3C=C[C@@]12O3` (stereo not given in full), the inhibition was 5.9% (inactive).
To `CCCCOc1ccc(C(=O)Nc2ccc(N3CCN(C(C)=O)CC3)cc2)cc1` belongs 6.7% (inactive); to `N#CC1=C(N)NC(SCc2ccc(Cl)cc2)=C(C#N)C12CCCCC2`, 7.9% (inactive).
To `COc1ccc(C(=O)CSC2=C(C#N)C3(CCCCC3)C(C#N)=C(N)N2)cc1` belongs 4.2% (inactive).
As to `Cc1csc(SCCn2c(Br)nc3c2c(=O)[nH]c(=O)n3C)n1`, the inhibition is -4.7% (inactive).
To `N#CC1=C(N)C(C#N)(C#N)[C@H](c2ccncc2)[C@H]2CN(C(=O)OCc3ccccc3)CC=C12` belongs 2.4% (inactive).
For `O=C(CSc1nnc(-c2ccco2)c(-c2ccco2)n1)Nc1ccccc1`, the inhibition is 0.1% (inactive).
Next, `COCCOC(=O)c1c(C)nc(SCC(=O)Nc2ccc(C)cc2)c(C#N)c1-c1ccco1`: 13.5% (inactive); `C=CCN(C)CCCNC(=O)/C=N/O`: 2.4% (inactive); `CN(CCOC(=O)c1ccc2c(c1)OCCO2)Cc1ccccc1`: -9.3% (inactive).
Next, `O=C(CC(c1ccco1)S(=O)(=O)c1ccccc1)c1ccc(F)cc1` (stereo not given): -1% (inactive); `c1cncc(-c2nnc3sc(-c4ccco4)nn23)c1`: 7.6% (inactive); `COc1cc(-c2nn3c(-c4cccnc4)nnc3s2)cc(OC)c1OC`: 3.2% (inactive).
Regarding `Cc1c(NS(=O)(=O)c2cccc3nsnc23)c(=O)n(-c2ccccc2)n1C`, the inhibition was -5.3% (inactive).
Next, `CCN(CC)CCN1C(=O)C(O)=C(C(C)=O)C1c1ccc(OC)c(OC)c1` (stereo not given): -15.9% (inactive).
Regarding `Cn1c(=O)cc(NCc2ccccc2)[nH]c1=O`, the inhibition was -8.6% (inactive).
Consider `Cc1ccc2cc(CNC(C)(C)C)c(=O)[nH]c2c1`, for which the inhibition was 7.6% (inactive).
To `CCc1c(C)c(C#N)c2nc3ccccc3n2c1-n1nc(C)cc1C` belongs -5.3% (inactive); to `COCc1cc(C)nc(SCC(=O)Nc2ccc(C)c(C)c2)c1C#N`, -5.4% (inactive); to `CCc1nc2c(sc3nc(N4CCOCC4)c4c(c32)CC(C)(C)OC4)c(=O)o1`, -2% (inactive).
Consider `CN(C)CCCN1C(=O)C(=O)/C(=C(/O)c2ccccc2)C1c1ccccn1` (stereo not given), for which the inhibition is 8.4% (inactive).
As for `Cc1cccc(-c2nnc3n2N=C(c2ccccc2)CS3)c1`, the inhibition was 13.9% (inactive).
Take `COc1ccc(C2=Nn3c(nnc3-c3ccccn3)SC2)cc1OC`: the inhibition was 2.3% (inactive).
Next, `CCOc1ccc(C2=Nn3c(nnc3-c3cccnc3)SC2)cc1`: 2.1% (inactive).
`CCOc1ccc(C2=Nn3c(nnc3-c3ccccn3)SC2)cc1`: the inhibition is 2.6% (inactive).
For `c1ccc(C2=Nn3c(nnc3-c3ccccn3)SC2)cc1`, the inhibition is -9.2% (inactive).
Next, `CCOc1ccc(-c2nnc3sc(-c4ccccc4OC)nn23)cc1`: 1.2% (inactive); `COc1ccc(C2=Nn3c(nnc3-c3cccnc3)SC2)cc1OC`: -8.2% (inactive).
On to `COc1ccc(OC)c(C2=Nn3c(nnc3-c3ccco3)SC2)c1`, for which the inhibition is -10.8% (inactive).
For `CC1(C)CC(=O)C2=C(C1)N(CC1CCCO1)C(=O)C2(O)C(F)(F)F` (stereo not given), the inhibition was 7.7% (inactive).
Next, `COc1ccc(-c2nc3n(n2)C(=O)CC(c2ccco2)S3)cc1` (stereo not given): -1.6% (inactive); `Cc1cc(NCC2CCCO2)n2c(nc3ccccc32)c1C#N` (stereo not given): 15.2% (inactive); `CCOC(=O)NC(Nc1sc2c(c1C(N)=O)CCCC2)(C(=O)OCC)C(F)(F)F` (stereo not given): 2.5% (inactive).
For `CC(C)c1cc(NCCN2CCOCC2)n2c(nc3ccccc32)c1C#N`, the inhibition is 14.6% (inactive).
As to `O=P(Cc1nnco1)(c1ccccc1)c1ccccc1`, the inhibition is 1% (inactive).
Next, `CC(=O)Oc1ccccc1C1OCCN1C(C)=O` (stereo not given): -17.2% (inactive); `Cc1ccc2nc(C(F)(F)F)c(C#N)c(N)c2c1`: 11.8% (inactive); `C/C(NC(=O)c1ccccc1F)=C1\C(=O)C[C@@H]2[C@H]1C2(C)C`: -12.7% (inactive).
Next, `Cc1ccc(S(=O)(=O)NC(=O)NCc2ccc3c(c2)OCO3)cc1`: 7.5% (inactive); `CCN=C1SC(C(=O)Nc2ccc(Cl)c(Cl)c2)CC(=O)N1CC` (stereo not given): -3.4% (inactive).
Next, `O=C(OCCN1CCOCC1)c1ccc(OCCN2CCOCC2)cc1`: -3.3% (inactive); `Cn1c(/C(C#N)=C/Nc2ccccn2)nc2ccccc21`: -8.5% (inactive); `Cc1cc(=O)oc(C)c1C(=O)NC12CC3CC(CC(C3)C1)C2`: 0.6% (inactive).
Consider `COc1ccc2c(c1OC)C(=O)OC2C1c2c(cc3c(c2OC)OCO3)CCN1C` (stereo not given), for which the inhibition was 2.6% (inactive).
Next, `O=C(O)CC(C(=O)OCC1CCCO1)N1CCOCC1` (stereo not given): 11.6% (inactive); `COc1nc(N(C)S(=O)(=O)c2ccc(C)cc2)nc(C)c1Cl`: 2.3% (inactive); `COc1cccc(OC)c1-c1nn2c(-c3ccco3)nnc2s1`: -5.6% (inactive).
To `Cc1ccc2[nH]c(CCN(C)C)c(CC#N)c2c1` belongs -1% (inactive); to `CC(=O)Nc1ccc(Oc2ccc3nc(C)[nH]c3c2)cc1`, 6.6% (inactive).
Next, `CCC(=O)Nc1nc(C)c(Oc2ccccc2)c(=O)[nH]1`: -13.8% (inactive); `Cn1c(=O)n(C)c2cc(C(=O)c3ccccc3)ccc21`: -1.7% (inactive); `Cn1c(=O)oc2cc(C(=O)c3ccccc3)ccc21`: -2.2% (inactive).
Consider `CN1CCc2c(sc3ncn4nc(-c5ccccc5O)nc4c23)C1`, for which the inhibition was 2.9% (inactive).
`CSc1cc(C)nc(N(C)C(C)=O)n1`: the inhibition was -4.8% (inactive).
To `CC1(c2cnc(Nc3ccccc3)s2)CCC(=O)O1` (stereo not given) belongs 3.7% (inactive); to `CC1CN(c2oc(-c3ccccc3Cl)nc2C#N)CC(C)O1` (stereo not given), -11.7% (inactive); to `COc1ccc(/C(O)=C2/C(=O)C(=O)N(CCCN(C)C)C2c2ccccc2)cc1Cl` (stereo not given), 9.5% (inactive).
To `COc1cccc(C2/C(=C(\O)c3ccc4c(c3)OCCO4)C(=O)C(=O)N2CCCN(C)C)c1OC` (stereo not given) belongs -10.5% (inactive); to `C=CCn1cnc2c(c1=O)c1nc3ccccc3nc1n2-c1ccc(Cl)cc1`, -1.6% (inactive); to `CCCCOC(=O)CSC1=C(C#N)C(c2ccc3c(c2)OCO3)CC(=O)N1` (stereo not given), 6.5% (inactive).
To `CCCOC(=O)CSC1=C(C#N)C(c2ccc3c(c2)OCO3)CC(=O)N1` (stereo not given) belongs 29.3% (inactive); to `CSc1nc2[nH]c3c(c2c2nnnn12)CCCC3`, 1.2% (inactive); to `CC(=O)Nc1cccc(NC(=O)CSc2nc(C)c(C)c(C)c2C#N)c1`, -4.8% (inactive).
As to `COc1cc(C2C3C(=O)N(c4ccc(F)cc4)C(=O)C3ON2c2ccccc2)ccc1O` (stereo not given), the inhibition is 2.1% (inactive).
Next, `COc1cccc(Cn2c(NCC(C)C)nc3c2c(=O)n(C)c(=O)n3C)c1`: 10.8% (inactive); `CCCCNc1nc2c(c(=O)n(C)c(=O)n2C)n1Cc1cccc(OC)c1`: 35.2% (inactive); `CN(C)CCNC(=O)C12CC3(C)CC(C)(CC(C)(C3)C1)C2`: -4.1% (inactive).
Next, `CCOc1cccc(NC(=O)C2CC(=O)NC(=Nc3ccccc3)S2)c1` (stereo not given): 15.4% (inactive); `Cn1c(=O)[nH]c(=O)c2c1nc(Br)n2CCSc1nnnn1-c1ccccc1`: -0.6% (inactive); `ClC(Br)=C(n1cnc2ccccc21)n1cnc2ccccc21`: 3.1% (inactive).
Regarding `CC(=O)CCn1c(=O)n(CCC(C)=O)c(=O)n(CCC(C)=O)c1=O`, the inhibition is 4% (inactive).
To `Clc1ccc2c(c1)C(N1CCNCC1)=Nc1ccccc1O2` belongs 2.2% (inactive).
As for `CN1CCN(C2=Nc3ccccc3Oc3ccc(Cl)cc32)CC1`, the inhibition was 2.6% (inactive).
Next, `CC(C)CNC(=O)c1c(N)n(/N=C/c2cccnc2)c2nc3ccccc3nc12`: -0.2% (inactive); `COc1cccc(C2C(C(=O)c3sc(C)nc3C)=C(O)C(=O)N2CCN2CCOCC2)c1OC` (stereo not given): 3.5% (inactive); `CN(C)c1oc(-c2cccs2)nc1C#N`: 5.5% (inactive).
Take `COc1ccc(-n2c(=O)c3c4c(sc3n3c(C)nnc23)CC(C)CC4)cc1` (stereo not given): the inhibition was -5% (inactive).
Next, `COc1ccc(Nc2cc(C)nc3ccccc23)cc1`: 6.3% (inactive).
To `COc1ccc(Nc2nc(Nc3ccc(OC)cc3)nc(-n3[nH]c(=O)c(C)c3C)n2)cc1` belongs 4.5% (inactive).
Next, `Cc1[nH]c2ccc(F)cc2c(=O)c1SC(F)(F)C(F)C(F)(F)F` (stereo not given): 1.9% (inactive); `COc1ccc(C(=O)c2oc3nc(C)cc(C)c3c2N)cc1`: -3.3% (inactive); `C=CCn1c(SCc2c(F)c(F)c(F)c(F)c2F)nc(O)cc1=O`: -3.4% (inactive).
For the compound `CC(C)C(C(=O)Nc1ncn[nH]1)N1C(=O)c2ccccc2C1=O` (stereo not given), the inhibition is 1% (inactive).

One may read the inhibition as the drop in the measured response relative to a control, in per cent.
